# Test results as given in the supplement of paper PMC6607015.
# Where a name gives a salt, the structure may show the parent alone.
# Tests used:
# Conditions in all cases: compound concentration in added solution (µM; 5 µl added to 20 µl cells): 10; 18 h
# A431 [1] = experiment: LBPA endosome anti-LBPA integrated intensity (sum per cell), Z-score; higher = more LBPA staining
# In short: (§1)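 Z-scores normalised in AcuityXpress are given for per-cell integrated LBPA or filipin intensity, measured whole-cell or within LBPA endosomes by MetaXpress segmentation. Cells (HeLa MZ or A431, 3,500 per well in 20 µl) were seeded onto 5 µl of 10 µM compound solution in duplicate 384-well imaging plates and fixed in 4% PFA after 18 h.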
# HeLa MZ [2] = experiment: as above
# In short: as §1
# A431 [3] = experiment: whole-cell filipin (free cholesterol) integrated intensity, Z-score; higher = more cholesterol staining
# In short: as §1
# HeLa MZ [4] = experiment: as above
# In short: as §1
# A431 [5] = experiment: filipin (cholesterol) integrated intensity within LBPA endosomes, Z-score; higher = more cholesterol in LBPA endosomes
# In short: as §1
# HeLa MZ [6] = experiment: as above
# In short: as §1
Structure (SMILES),LBPA endosome anti-LBPA integrated intensity (z-score) (A431 [1]),LBPA endosome anti-LBPA integrated intensity (z-score) (HeLa MZ [2]),whole-cell filipin (z-score) (A431 [3]),whole-cell filipin (z-score) (HeLa MZ [4]),filipin (z-score) (A431 [5]),filipin (z-score) (HeLa MZ [6])
OC(Cn1cncn1)(Cn1cncn1)c1ccc(F)cc1F [Fluconazole],-0.239,0.69,-0.0365,0.704,-0.366,-0.348
COc1ccc(-c2cc(=S)ss2)cc1 [Anethole-trithione],-0.536,-0.179,-0.0973,0.207,-0.447,-0.257
O=C1CN(/N=C/c2ccc(-c3ccc([N+](=O)[O-])cc3)o2)C(=O)N1 [Dantrolene sodium salt],-0.554,-0.147,-1.1,-0.944,-0.655,-0.686
Nc1ccc(S(=O)(=O)Nc2ccnn2-c2ccccc2)cc1 [Sulfaphenazole],-0.541,-1.02,-0.89,-1.05,-0.533,-0.671
CC[N+](C)(CC)CCC[n+]1c(-c2ccccc2)c2cc(N)ccc2c2ccc(N)cc21 [Propidium iodide],-0.615,-1.77,-0.548,-0.836,-0.56,-0.527
CN[C@@H]1[C@H](O[C@H]2[C@H](O[C@H]3[C@H](O)[C@@H](O)[C@H](N=C(N)N)[C@@H](O)[C@@H]3N=C(N)N)O[C@@H](C)[C@]2(O)C=O)O[C@@H](CO)[C@H](O)[C@H]1O [Streptomycin sulfate],-0.673,-1.38,-0.979,-0.78,-0.577,-0.576
Nc1ccn([C@H]2CC[C@@H](CO)O2)c(=O)n1 [Zalcitabine],-0.426,-0.556,0.221,0.402,-0.388,-0.459
O=C(O)c1cc(/N=N/c2ccc(S(=O)(=O)Nc3ccccn3)cc2)ccc1O [Sulfasalazine],-0.338,0.849,0.0767,1.46,-0.515,-0.277
Nc1nc2c(ncn2COC(CO)CO)c(=O)[nH]1 [Ganciclovir],-0.282,0.382,-0.0797,0.0803,-0.332,-0.411
CC(C)COCC(CN(Cc1ccccc1)c1ccccc1)N1CCCC1 (configuration not stated) [Bepridil hydrochloride],1.46,1.74,-0.0149,-0.717,2.11,0.331
O=C(C1CCCCC1)N1CC(=O)N2CCc3ccccc3C2C1 (configuration not stated) [Praziquantel],-0.253,-0.0737,-0.0988,0.0128,-0.417,-0.225
NC(=O)N1c2ccccc2C=Cc2ccccc21 [Carbamazepine],-0.439,-0.106,-0.553,-0.708,-0.587,-0.687
Cn1c(=O)c2c(ncn2CC2OCCO2)n(C)c1=O [Doxofylline],-0.341,0.313,-0.207,-0.159,-0.416,-0.528
CN(C)c1ccc(O)c2c1C[C@H]1C[C@H]3[C@H](N(C)C)C(O)=C(C(N)=O)C(=O)[C@@]3(O)C(O)=C1C2=O [Minocycline hydrochloride],-0.618,-1.91,-1.01,-1.52,-0.639,-0.888
OC(CCCN1CCCCC1)(c1ccccc1)c1ccccc1 [Diphenidol hydrochloride],-0.218,0.517,-0.613,-0.594,-0.133,-0.0129
CCCCC(C)(O)C/C=C/[C@H]1[C@H](O)CC(=O)[C@@H]1CCCCCCC(=O)OC (mixture of isomers) [Misoprostol],-0.446,-0.811,0.395,-0.741,-0.436,-0.608
COCCCC/C(=N\OCCN)c1ccc(C(F)(F)F)cc1 [Fluvoxamine maleate],0.482,2.11,1.69,0.282,0.839,0.935
O=C(O)c1cn(-c2ccc(F)cc2)c2cc(N3CCNCC3)c(F)cc2c1=O [Sarafloxacin],-0.35,-0.0848,0.000583,-0.426,-0.428,-0.434
CCC(=O)OCC(=O)[C@@]1(OC(=O)CC)[C@@H](C)C[C@H]2[C@@H]3CCC4=CC(=O)C=C[C@]4(C)[C@@]3(Cl)[C@@H](O)C[C@@]21C [Beclomethasone dipropionate],-0.15,0.711,0.251,-0.00746,-0.116,0.00681
CS(=O)(=O)c1ccc([C@@H](O)[C@@H](CF)NC(=O)C(Cl)Cl)cc1 [Florfenicol],-0.565,-1.2,-0.505,-0.36,-0.528,-0.651
CCN(CC)C(C)CN1c2ccccc2Sc2ccccc21 (configuration not stated) [Ethopropazine hydrochloride],3.1,5.78,2.83,2.95,2.11,1.8
COC(c1ccccc1)(c1ccccc1)[C@H](Oc1nc(C)cc(C)n1)C(=O)O [Ambrisentan],-0.48,-0.16,-0.0813,1.12,-0.393,-0.359
c1ccc(C2CN3CCSC3=N2)cc1 (configuration not stated) [Tetramisole hydrochloride],-0.644,0.538,-0.603,-0.217,-0.702,-0.156
CN1C(C(=O)Nc2ccccn2)=C(O)c2sccc2S1(=O)=O [Tenoxicam],-0.541,-0.303,-0.432,-0.0776,-0.522,-0.391

Structure (SMILES),LBPA endosome anti-LBPA integrated intensity (z-score) (A431 [1]),LBPA endosome anti-LBPA integrated intensity (z-score) (HeLa MZ [2]),whole-cell filipin (z-score) (A431 [3]),whole-cell filipin (z-score) (HeLa MZ [4]),filipin (z-score) (A431 [5]),filipin (z-score) (HeLa MZ [6])
CN(C)CCOC1=Cc2ccccc2Sc2ccc(Cl)cc21 [Zotepine],3.49,1.41,1.18,-0.352,3.08,1.71
CO[C@@]1(NC(=O)CSCC#N)C(=O)N2C(C(=O)O)=C(CSc3nnnn3C)CS[C@@H]21 [Cefmetazole sodium salt],-0.329,0.139,-0.215,-0.0972,-0.434,-0.479
c1ccc(-c2ccc(C(c3ccccc3)n3ccnc3)cc2)cc1 (configuration not stated) [Bifonazole],-0.285,0.816,0.345,0.00932,-0.374,-0.192
COc1cc(C)nc(-n2nc(C)cc2OC)n1 [Epirizole],-0.401,-0.156,-0.543,-1.08,-0.458,-0.525
CC(C)[N+](C)(CCOC(=O)C1c2ccccc2Oc2ccccc21)C(C)C [Propantheline bromide],-0.352,0.315,-0.217,0.064,-0.366,-0.177
Clc1ccc(CO/N=C(\Cn2ccnc2)c2ccc(Cl)cc2Cl)c(Cl)c1 [Oxiconazole Nitrate],0.391,1.11,1.4,1.62,0.64,0.784
Cn1c([N+](=O)[O-])cnc1COC(N)=O [Ronidazole],-0.617,-0.899,-0.075,-0.4,-0.579,-0.485
CC1COc2c(N3CCN(C)CC3)c(F)cc3c(=O)c(C(=O)O)cn1c23 (configuration not stated) [Ofloxacin],-0.519,-0.166,-0.939,0.125,-0.532,-0.106
CCN(CC)CCOC(=O)C(c1ccccc1)C1CCCCC1 (configuration not stated) [Drofenine hydrochloride],1.02,2.6,1.05,0.772,1.02,1.12
Cc1cc(NC(=O)C2=C(O)c3ccccc3S(=O)(=O)N2C)no1 [Isoxicam],-0.656,-1.14,-0.786,-0.746,-0.604,-0.633
CC(=O)[C@@]1(O)CC[C@H]2[C@@H]3C[C@H](C)C4=CC(=O)C=C[C@]4(C)[C@@]3(F)[C@@H](O)C[C@@]21C [Fluorometholone],-0.292,-0.618,-0.262,-0.2,-0.289,-0.522
O=C1Cc2cc(CCN3CCN(c4nsc5ccccc45)CC3)c(Cl)cc2N1 [Ziprasidone  Hydrochloride],1.04,1.09,0.285,0.974,0.571,1.31
CCCCOc1ccc(OCCCN2CCOCC2)cc1 [Pramoxine hydrochloride],-0.284,1.34,0.443,2.25,-0.151,0.197
Nc1ccc(S(=O)(=O)Nc2ccc(Cl)nn2)cc1 [Sulfachloropyridazine],-0.463,-0.899,-0.227,-0.78,-0.494,-0.56
COc1ccc(-c2cc(=O)c3c(O)cc(O[C@@H]4O[C@H](CO[C@@H]5O[C@@H](C)[C@H](O)[C@@H](O)[C@H]5O)[C@@H](O)[C@H](O)[C@H]4O)cc3o2)cc1O [Diosmin],-0.501,-0.4,-0.678,-0.378,-0.518,-0.715
CC(=O)N[C@@H](CC(C)C)C(=O)O [N-Acetyl-L-leucine],-0.45,-0.158,-0.322,0.0999,-0.425,-0.357
CN[C@H](CC(C)C)C(=O)N[C@H]1C(=O)N[C@@H](CC(N)=O)C(=O)N[C@H]2C(=O)N[C@H]3C(=O)N[C@H](C(=O)N[C@H](C(=O)O)c4cc(O)cc(O)c4-c4cc3ccc4O)[C@H](O)c3ccc(c(Cl)c3)Oc3cc2cc(c3O[C@@H]2O[C@H](CO)[C@@H](O)[C@H](O)[C@H]2O[C@H]2C[C@](C)(N)[C@H](O)[C@H](C)O2)Oc2ccc(cc2Cl)[C@H]1O [Vancomycin hydrochloride],-0.435,-0.0824,-0.355,-0.041,-0.42,-0.35
CCc1cccc2c3c([nH]c12)C(CC)(CC(=O)O)OCC3 (configuration not stated) [Etodolac],-0.65,-1.97,-0.842,-0.545,-0.553,-0.628
Cc1oncc1C(=O)Nc1ccc(C(F)(F)F)cc1 [Leflunomide],-0.572,-0.48,-0.143,-0.573,-0.693,-0.555
CCOC(=O)C1=C[C@]2(CC)CCCN3CCc4c(n1c1ccccc41)[C@@H]32 [Vinpocetine],-0.0891,0.52,-0.413,-0.464,-0.326,-0.0256
C[C@]12CCC(=O)C=C1CC[C@@H]1[C@@H]2[C@@H](O)C[C@@]2(C)[C@H]1CC[C@]2(O)C(=O)CO [Hydrocortisone base],-0.41,-0.249,-0.675,-0.6,-0.327,-0.44
C[C@@H]1CN(c2c(F)c(N)c3c(=O)c(C(=O)O)cn(C4CC4)c3c2F)C[C@H](C)N1 [Sparfloxacin],-0.202,0.876,0.309,0.295,-0.322,-0.143
CN1CCCC(n2nc(Cc3ccc(Cl)cc3)c3ccccc3c2=O)CC1 (configuration not stated) [Azelastine HCl],3.18,2.26,1.79,0.915,2.29,3.01
